HT1080 IDH1KD tx: kills HT-1080 cells with IDH1 knockdown; HT-1080 IDH1 knockdown viability, ATP luminescence, 48 h; Potency, µM (highest dose often 46.1 µM), for the others: at the top dose activity, negative = toxicity, usual class: cytotoxic; 360,000 compounds, 2% hits; AID 686971;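 further: 0% = DMSO wells and -100% = cell-free medium wells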
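After a 2 h attachment period, IDH1KD HT-1080 cells took pin-transferred compound for 48 h at 37 °C; ATP-based luminescence after 10 min room-temperature reagent incubation reported viability.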
TDP1 cell CPT: growth inhibition of DT40 Tdp1-/-;hTDP1 cells with camptothecin (screen for TDP1 inhibitors) | chicken DT40 Tdp1-/-;hTDP1 cells + 20 nM CPT, ATP luminescence, 48 h | Potency, µM (doses to about 46.2 µM), for the others: at the top dose activity change, negative = growth inhibition, actives largely listed as inhibitors | 420,000 compounds, 12% hits; further: nearly all actives have a fitted effect of over 55% in size
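Chicken DT40 Tdp1-/- cells complemented with human TDP1, 400 cells/well, exposed to compounds plus 20 nM camptothecin for at least 48 h at 37 C; viability read as ATP content by CellTiter-Glo luminescence.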
KB-V1 MDR tox: KB-V1 MDR subline cytotoxicity; KB-V1 MDR cells viability, CellTiter-Glo, 72 h; 400,000 compounds, 3.4% hits; Potency, µM (top dose mostly 46.1 µM), usual class: cytotoxic; further: nearly all actives have a fitted effect of over 60% in size
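Compound-treated KB-V1 multidrug-resistant cells, 72 h, 37 degrees C; viability by CellTiter-Glo. Fitted qHTS curves give the values.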
TDP1 cell noCPT: qHTS for Inhibitors of human tyrosyl-DNA phosphodiesterase 1 (TDP1): qHTS in cells in absence of CPT; 420,000 compounds, 15% hits; DT40 Tdp1-/- hTDP1 cells, no CPT, ATP luminescence, 48 h; Potency, µM (doses to about 46.2 µM), for the others: top-dose activity change, negative = growth inhibition, actives largely listed as inhibitors; further: nearly all actives have a fitted effect of over 55% in size
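Readout: luminescence from CellTiter-Glo after 30 min in the dark at RT. Cells: DT40 Tdp1-/- with stable hTDP1, 400/well. Exposure: compounds alone, ≥48 hr, 37 °C.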
HT1080-NT tox: kills 2HG-producing HT-1080-NT fibrosarcoma cells; HT-1080-NT fibrosarcoma viability, CellTiter-Glo ATP luminescence, 48 h; Potency, µM (series often up to 46.1 µM), without a hit: top-dose activity, negative = less viability, actives largely listed as cytotoxic; 360,000 compounds, 1.6% hits;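 further: NT is the 2HG producing partner of a matched IDH1 knockdown line; 0% = DMSO-treated cells and -100% = media-only wells without cells; nearly all actives have a fitted effect of over 55% in size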
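Compounds were tested in concentration-response format on HT-1080-NT cells for 48 hours at 37 degrees C. Cell viability came from CellTiter-Glo luminescence; curves were classified by r2, response magnitude and activity.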
KB-3-1 tox: kills parental KB-3-1 adenocarcinoma cells; Potency, µM (top dose mostly 46.1 µM), hits mostly cytotoxic; 400,000 compounds, 1.4% hits; KB-3-1 viability, CellTiter-Glo ATP luminescence, 72 h; further: nearly all actives have a fitted effect of over 60% in size
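Multi-concentration cytotoxicity screen in KB-3-1 cells grown in DMEM lacking phenol red with 10% FBS. After 72 h at 37 °C with compound, ATP-dependent luminescence was recorded.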
Active calls of the source: *; i = inactive; ? = inconclusive; . = no result shown; [ ] = dose if it differs, or a comment. Rows were chosen to be rich in hits. Some 19% of all compounds tested hit in one or more screens of this group. The call rests on the fitted dose curve; in most records, active means well fitted curve in the direction sought with a large enough effect; inconclusive means small, poorly fitted or top-dose-only effect, or another doubt; inactive means no such curve, though single readings can be large; an effect the other way counts as inactive or inconclusive. Unless noted, on the % scale 0 is the no-effect control and ±100 the full control effect; potency means the concentration at half of the fitted maximal effect.

SMILES	HT1080 IDH1KD tx	TDP1 cell CPT	KB-V1 MDR tox	TDP1 cell noCPT	HT1080-NT tox	KB-3-1 tox
CC(=O)c1c(O)cc(C)n(Nc2nc(C)cc(C)n2)c1=O	-27.0%	18.4µM*	i	?	?	i
COc1cc(NC(=O)C2CCN(C(=O)c3sc4nc[nH]c(=O)c4c3C)CC2)cc(OC)c1OC	.	-7.1%	.	-10.0%	.	.
O=C1CC(NS(=O)(=O)c2ccc([N+](=O)[O-])cc2)CN1c1ccc(Cl)cc1 (stereo unspecified)	-12.0%	?	i	16.4µM*	-2.9%	i
Cc1ccc(OCC(=O)Nc2ccc(OCc3cc(=O)n4cccc(C)c4n3)cc2)cc1C	.	-24.2%	i	-36.7%	.	i
CC(=O)Nc1ccc(S(=O)(=O)Nc2cc(C)on2)cc1	.	8.4%	.	-14.7%	.	.
CCCC(C)(C)C(=O)N1CCC1(C)C(=O)NS(=O)(=O)c1ccc(Cl)cc1 (stereo unspecified)	?	-27.8%	i	1.5%	6.9%	i
COc1ccc(C(=O)NCCNc2nc3cc(C)cc(C)c3cc2C#N)nc1	19.5%	-6.6%	i	-20.4%	20.7%	i
COC(=O)CC1Oc2ccc(C)cc2-n2cc(-c3ccc(C)cc3)nc21 (stereo unspecified)	.	16.4µM*	i	13µM*	.	i
Cc1ccc(NC(=O)COC(=O)c2cccc(S(=O)(=O)N3CCCCCC3)c2)cc1	2.2%	-13.8%	i	-7.4%	-7.0%	i
COc1ccc(Cn2c(SCc3ccc(C(=O)NC4CCCCC4)cc3)nc3cccnc32)cc1	.	?	?	14.6µM*	.	i
Cc1cc(C(=O)Nc2ccccc2-c2nc(CNC(=O)C3COc4ccccc4O3)c(C)o2)c(C)o1 (stereo unspecified)	.	5.3%[9.04 µM]	.	-20.1%	.	.
COc1cccc(CNn2c(-c3cccc(C)c3)nc3ccccc3c2=O)c1	3.2%[9.24 µM]	?	i	18.4µM*	?	i
CCCOc1ccc(Nc2nc(SC)ncc2C(=O)OCC)cc1	.	?	i	25.9µM*	.	i
CCOc1ccc2c(c1)c(=O)c(S(=O)(=O)c1ccccc1)cn2CC(=O)Nc1ccccc1OC	.	4.8%	?	-31.0%	.	i
Cc1cc(C)c(/C([O-])=C(/C(=S)Nc2ccc(SC(F)F)cc2)[n+]2ccccc2)cc1C	-6.7%	?	i	-76.8%	-5.8%	i
O=C(NCCSc1ccc(Cl)cc1)c1ccco1	9.9%	-2.3%	i	-12.5%	12.3%	i
O=C(COC(=O)Cc1c[nH]c2ccccc12)Nc1ccccc1	11.6%	2.1%	i	-22.7%	12.1%	i
Cc1sc2nc(SCC(=O)N3CCCCC3)[nH]c(=O)c2c1C	-6.3%	-12.1%	i	-8.7%	-4.9%	i
COc1ccc(NC(=O)NCCN2CCN(c3cc(OC)ccc3OC)CC2)cc1	6.6%	-7.9%	i	-2.6%	7.9%	i
CCOc1ccc(OCc2ccc(C(=O)N(CC)CC)cc2)cc1	-4.0%	?	i	14.6µM*	6.7%	i
CC(C(=O)c1ccc(-c2ccccc2)cc1)[n+]1cccc(NC(=O)c2ccccc2)c1 (stereo unspecified)	?	18.4µM*	?	14.6µM*	?	i
C(#Cc1ccccc1)CN1CCOCC1	0.4%	7.9%	i	1.1%	5.9%	i
COc1ccnc(CSC(N)=Nc2ccccc2C(F)(F)F)c1	-16.5%	25.9µM*	i	14.6µM*	-10.6%	i
COc1cc(/C=C/c2cc[n+](C)cc2)ccc1OCC(=O)Nc1ccc(Cl)c(Cl)c1	23.1µM*	?	i	?	?	?
COc1cc(C(=O)COC(=O)c2ccc([N+](=O)[O-])o2)cc(OC)c1OC	-4.0%	-11.7%	.	-8.9%	-10.4%	.
SMILES	HT1080 IDH1KD tx	TDP1 cell CPT	KB-V1 MDR tox	TDP1 cell noCPT	HT1080-NT tox	KB-3-1 tox
CCOC(=O)C1CCCN(C(=O)COc2ccc(C(=O)c3ccccc3)cc2)C1 (stereo unspecified)	-15.1%	23.1µM*	i	23.1µM*	-10.3%	i
CC1C(=O)N(Cc2cn(CCC3OCCO3)nn2)CCS(=O)(=O)N1Cc1ccc(-c2ccncc2)cc1 (stereo unspecified)	2.1%	-8.3%	i	-1.5%	-16.0%	i
CCOCCCNC(=O)c1c[nH]c2ccc(C)cc2c1=O	14.7%	0.8%	i	-26.6%	9.7%	i
CC(=O)Nc1ccc(S(=O)(=O)N[C@@H](C)C(=O)NC2CCCc3ccccc32)cc1 (stereo partly specified)	7.9%	-2.9%	i	14.3%	-1.0%	i
Cc1ccc(S(=O)(=O)N2CCC(=O)N([C@H](COCc3ccc(C(F)(F)F)cc3)Cc3ccccc3)CC2)cc1	3.9%	?	i	?	3.0%	?
Brc1ccc(C2=CC(c3cccs3)n3ncnc3N2)cc1 (stereo unspecified)	?	?	i	7.31µM*	-36.2%	i
CCSc1nsc(NC(=O)Nc2ccccc2F)n1	-28.6%	18.4µM*	16.4µM*	16.4µM*	?	?
COc1ccc(-c2n[nH]c(=S)n2/N=C/C=C/c2ccccc2OC)cc1	-3.8%	?	18.4µM*	?	-8.8%	10.3µM*
Cc1ccc(-n2ncc(C(=O)NCCN3CCc4ccccc4C3)c2C2CCNCC2)cc1C	.	20.6µM*	?	20.6µM*	.	i
Cc1ccc(S(=O)(=O)N(CC(=O)N2CCN(c3ccccc3F)CC2)C2CCCCC2)cc1	-11.1%	?	4.61µM*	?	-1.3%	?
S=C(Nc1ccccc1)Nc1nc2ccccc2n1CCOc1ccc(Cl)cc1	?	20.6µM*	i	16.4µM*	?	i
CC/C(=C/c1ccccc1)c1cc(Oc2ccccc2)cc2oc3ccccc3c12	.	-10.2%	i	-17.4%	.	i
Cc1ccc2c(c1)c1c(c(=O)n(Cc3ccccc3)c(=O)n1Cc1ccccc1F)n2C	.	1.1%	i	-0.9%	.	i
CC(NC(=O)C1CCN(c2nnc(N3CCCC3=O)s2)CC1)c1ccccc1 (stereo unspecified)	-8.5%	-22.2%	i	-9.9%	5.9%	i
Cc1ccc(Cc2c(-c3cccc(Cl)c3)nc3ccc(Cl)cn23)cc1	-1.4%	?	i	?	1.7%	i
CCCCCCN=C1CC(C)(C)CC(=O)/C1=C(/O)CCC	-1.4%	?	i	16.4µM*	1.1%	i
Cc1cccc(N(Cc2ccccc2)C(=O)c2cccc(S(=O)(=O)N3CC(C)OC(C)C3)c2)c1 (stereo unspecified)	?	11.6µM*	?	10.3µM*	-11.9%	i
COc1ccccc1-c1nc2ccccc2n(CC(C)C)c1=O	0.0%	?	?	?	1.0%	i
Cc1c(CCOC(=O)c2ccc(N3CCOCC3)c([N+](=O)[O-])c2)sc[n+]1CC#N	?	4.61µM*	?	2.59µM*	23.1µM*	20.6µM*
COc1ccc(C(C(=O)NCc2ccccc2)n2c(-c3ccncc3)nc3ccccc32)cc1 (stereo unspecified)	8.8%	?	?	?	10.7%	i
O=c1c2cnn(-c3ccc(F)cc3)c2ncn1Cc1cccc(Cl)c1	.	-17.8%	i	-26.8%	.	i
COc1ccc(C(O)c2nc(-c3ccccc3C)cs2)cc1 (stereo unspecified)	14.6%	?	i	?	-0.8%	i

High-throughput results from PubChem.
